A short description of assay [1]: qHTS assay to identify small molecule antagonists of the glucocorticoid receptor (GR) signaling pathway - cell viability counter screen (AID 720693). Further: nearly all actives have a fitted effect of over 55% in size. Background: qHTS replaces the single test concentration by a dilution series.
Assay [2] is described as follows: qHTS assay for identifying genotoxic compounds that show differential cytotoxicity against isogenic chicken DT40 cell lines with known DNA damage response pathways - wild type cell line (AID 743012). Further: nearly all actives have a fitted effect of over 60% in size. Further: potency means the concentration at half of the fitted maximal effect. The method, boiled down:
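300 wt DT40 cells/well; cpd (DMSO) pintool-transferred after ~0.5 h at 37 C/5% CO2; 40 h incubation; CellTiter-Glo added, 30 min RT; luminescence read.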

Assay [3] can be described thus: qHTS assay for identifying genotoxic compounds that show differential cytotoxicity against isogenic chicken DT40 cell lines with known DNA damage response pathways - Rev3 mutant cell line (AID 743014). Further: nearly all actives have a fitted effect of over 55% in size. Further: potency means the concentration at half of the fitted maximal effect.
The nature of assay [4]: qHTS assay for identifying genotoxic compounds that show differential cytotoxicity against isogenic chicken DT40 cell lines with known DNA damage response pathways - Rad54/Ku70 mutant cell line (AID 743015). Further: nearly all actives have a fitted effect of over 60% in size. Further: potency means the concentration at half of the fitted maximal effect.
The nature of assay [5]: qHTS assay to identify small molecule antagonists of the androgen receptor (AR) signaling pathway - cell viability counter screen (AID 743033; further: nearly all actives have a fitted effect of over 45% in size; further: potency means the concentration at half of the fitted maximal effect).
The nature of assay [6]: qHTS assay to identify small molecule antagonists of the androgen receptor (AR) signaling pathway using the MDA cell line - cell viability counter screen (AID 743041; further: nearly all actives have a fitted effect of over 45% in size). The method, boiled down:
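Cytotoxicity counter screen: MDA-kb2 AR-luc cells, compound + R1881, 16 h, 37C, 0% CO2; CellTiter-Fluor added at 15.5 h, fluorescence read after 30 min.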

The target of assay [7] is Androgen receptor (Homo sapiens) (UniProt P10275). Nature of the assay: qHTS assay to identify small molecule antagonists of the androgen receptor (AR) signaling pathway (AID 743035; active means well fitted inhibition curve with a large enough effect in the signal ratio in the repeat runs, not every such curve was filed as active; the % refers to the signal ratio). The method, boiled down:
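In this cell-based reporter screen, compounds were tested in concentration series against R1881-activated HEK293 cells expressing beta-lactamase under UAS control; after 16 h at 37C, FRET substrate was added and fluorescence read 2 h later.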

For assay [8] the target is unchanged. Nature of the assay: qHTS assay to identify small molecule agonists of the androgen receptor (AR) signaling pathway (AID 743036; active means well fitted activation curve with a large enough effect in the signal ratio in the repeat runs, with a control signal flat, not every such curve was filed as active; the % refers to the signal ratio). The method, boiled down:
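Fluorescence from a beta-lactamase FRET substrate served as read-out in AR-UAS-bla GripTite HEK293 cells. Cells were treated with DMSO-dissolved compounds for 16 h at 37C, then with LiveBLAzer B/G substrate for 2 h at room temperature.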

The target is the same in assay [9]. Kind of assay: qHTS assay to identify small molecule agonists of the androgen receptor (AR) signaling pathway using the MDA cell line (AID 743040; further: nearly all actives have a fitted effect of over 20% in size). The method, boiled down: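 Luciferase read-out, ONE-Glo, 30 min RT. Cells: MDA-kb2 AR-luc, MMTV promoter with AR and GR response elements. Compound exposure 16 h, 37C, 0% CO2, after 5 h pre-incubation. qHTS agonist mode.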

Assay [10] has the same target. Nature of the assay: qHTS assay to identify small molecule antagonists of the androgen receptor (AR) signaling pathway using the MDA cell line (AID 743042; further: nearly all actives have a fitted effect of over 55% in size). The method, boiled down: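 MDA-kb2 breast carcinoma cells carrying MMTV-luciferase (AR/GR responsive) were co-treated with compounds and the agonist R1881 for 16 h at 37C. Inhibition read as ONE-Glo luminescence; CellTiter-Fluor fluorescence measured in parallel for cytotoxicity.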

Where “and” joins values, the source holds several entries; their conditions need not be identical. Identical values can stand only once. Results filed as inconclusive are left out. Some structures have more than one record in an assay (separate samples or runs), and their calls can disagree. Calls of active or inactive are those of the source. Unless noted, the call rests on the fitted dose curve; in most records, active means well fitted curve in the direction sought with a large enough effect in the repeat runs; inconclusive means weak or mixed curves; inactive means no such curve, though single readings can be large; an effect the other way counts as inactive or inconclusive.

Chain of Androgen receptor (Homo sapiens) (P10275 whole entry, looked up): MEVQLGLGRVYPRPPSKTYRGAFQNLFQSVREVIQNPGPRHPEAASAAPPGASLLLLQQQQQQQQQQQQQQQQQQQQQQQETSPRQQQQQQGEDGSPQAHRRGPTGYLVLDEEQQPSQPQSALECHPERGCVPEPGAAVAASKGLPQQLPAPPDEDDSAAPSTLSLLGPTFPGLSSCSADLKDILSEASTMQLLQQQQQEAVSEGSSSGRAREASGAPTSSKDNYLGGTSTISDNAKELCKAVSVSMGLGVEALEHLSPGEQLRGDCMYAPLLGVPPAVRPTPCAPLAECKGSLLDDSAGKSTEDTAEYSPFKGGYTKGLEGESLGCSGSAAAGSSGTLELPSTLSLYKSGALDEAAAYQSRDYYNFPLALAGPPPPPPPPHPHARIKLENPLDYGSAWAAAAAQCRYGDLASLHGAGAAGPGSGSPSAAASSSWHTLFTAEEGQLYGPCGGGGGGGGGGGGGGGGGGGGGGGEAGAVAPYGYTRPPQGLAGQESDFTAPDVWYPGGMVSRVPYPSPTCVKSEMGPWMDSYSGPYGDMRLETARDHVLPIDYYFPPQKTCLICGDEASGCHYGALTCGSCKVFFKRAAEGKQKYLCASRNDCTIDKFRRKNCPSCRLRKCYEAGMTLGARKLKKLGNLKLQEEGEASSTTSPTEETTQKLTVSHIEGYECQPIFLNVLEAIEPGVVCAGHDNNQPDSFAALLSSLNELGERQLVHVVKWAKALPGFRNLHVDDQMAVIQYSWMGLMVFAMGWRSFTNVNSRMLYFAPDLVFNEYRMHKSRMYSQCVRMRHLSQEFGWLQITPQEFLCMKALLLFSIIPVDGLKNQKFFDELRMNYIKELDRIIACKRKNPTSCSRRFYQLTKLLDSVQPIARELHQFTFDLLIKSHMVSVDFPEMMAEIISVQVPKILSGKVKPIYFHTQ

For the compound `NCCc1ccc(O)c(O)c1`, the Potency result in assay [1] and in assay [5] was “inactive” each time. For the same compound, the Potency is 54.6 µM (active) in [2], 15.4 µM (active) in assay [3] and 19.4 µM (active) in assay [4].

As for `CCCCCCCCC`, the Potency result in assay [1], in assay [2], in assay [3], in assay [4], in assay [5] and in [6] was “inactive” in each case.

Take `CC1Cc2ccccc2N1NC(=O)c1ccc(Cl)c(S(N)(=O)=O)c1` (stereo unspecified): the Potency result in [1], in assay [2], in [3], in [4], in assay [5] and in [6] was “inactive” each time.

With `COC(=O)Nc1nc2ccc(Sc3ccccc3)cc2[nH]1`, the Potency result in assay [1], in [5] and in [6] was “inactive” throughout. Further, the Potency in assay [2] was 403 nM (active) and 217 nM (active); in assay [3], 285 nM (active) and 217 nM (active); in assay [4], 403 nM (active) and 386 nM (active).

`CCCCCC/C=C/CCCCCCCC(=O)O`: the Potency entry in [1], in assay [2], in assay [3], in [4], in assay [5] and in assay [6] was “inactive” in each case.

Take `CCCCC/C=C\C/C=C\CCCCCCCC(=O)OC`: the Potency entry in assay [1], in [5] and in [6] was “inactive” throughout. Further, the Potency in [2] was 30.6 µM (active); in assay [3], 30.6 µM (active); in assay [4], 21.7 µM (active).

Regarding `NC(=O)/N=N/C(N)=O`, the Potency result in assay [1], in assay [2], in [3], in [4], in [5] and in [6] was “inactive” throughout.

On to `Cc1cc(NS(=O)(=O)c2ccc(N)cc2)no1`, for which the Potency result in assay [1], in assay [2], in assay [3], in [4], in [5] and in assay [6] was “inactive” throughout.

For the compound `C=C(C)C(=O)OCCCCCCCCCCCC`, the Potency result in assay [1], in assay [2], in assay [3], in assay [4], in assay [5] and in [6] was “inactive” throughout.

Regarding `CC(=O)Nc1ccc(C(=O)O)cc1`, the Potency entry in assay [1], in assay [2], in assay [3], in assay [4], in assay [5] and in assay [6] was “inactive” in each case.

Turning to `O=Nc1ccc(O)cc1`, the Potency entry in assay [1], in assay [2], in [3], in assay [4], in assay [5] and in [6] was “inactive” in each case. In addition, the compound was called inactive in assay [7], in assay [8], in assay [9] and in assay [10].

Consider `CC1=C(CC(=O)O)c2cc(F)ccc2/C1=C\c1ccc(S(C)=O)cc1` (stereo unspecified), for which the Potency entry in assay [1], in assay [5] and in assay [6] was “inactive” throughout. Besides, the Potency result in assay [2] is “inactive and 68.6 µM (active)”; in assay [3], 6.86 µM (active); in assay [4], “inactive and 24.3 µM (active)”.

Take `O=S(=O)(O)CCS`: the Potency entry in [1], in assay [2], in assay [3], in assay [4], in [5] and in assay [6] was “inactive” in each case.

With `Cc1cc(O)c2c(c1)C(=O)c1cc(O)cc(O)c1C2=O`, the Potency entry in assay [1] and in [6] was “inactive” each time. In addition, the Potency in assay [2] is 27.3 µM (active); in assay [3], “inactive and 38.6 µM (active)”; in assay [4] it was 1.68 µM (active) and 3.06 µM (active); in assay [5], 12 µM (active) and inactive.

Take `CN(CCOc1ccc(CC2SC(=O)NC2=O)cc1)c1ccccn1` (stereo unspecified): the Potency entry in [1], in assay [5] and in assay [6] was “inactive” each time. Further, the Potency result was “inactive and 60.8 µM (active)” in [2]; “inactive and 60.8 µM (active)” in [3]; 27.1 µM (active) in [4].

On to `OC1CCCC1`, for which the Potency entry in [1], in [2], in assay [3], in [4], in [5] and in assay [6] was “inactive” each time.

With `C=C1C2CCC(C2)C1(C)C` (stereo unspecified), the Potency entry in [1], in assay [2], in assay [3], in [4], in assay [5] and in assay [6] was “inactive” throughout.

Take `O=[N+]([O-])C(CO)(CO)CO`: the Potency entry in [1], in [3], in assay [5] and in [6] was “inactive” in each case. In addition, the Potency result in [2] was “inactive and 68.6 µM (active)”; in assay [4] it was “inactive and 68.6 µM (active)”.

As to `CCc1ccc(O)cc1`, the Potency entry in [1], in [2], in [3], in [4], in assay [5] and in assay [6] was “inactive” each time. For the same compound, the compound was called inactive in [7], in assay [8], in assay [9] and in assay [10].

Regarding `O=[N+]([O-])c1cccc(Cl)c1`, the Potency entry in assay [1], in [2], in assay [3], in assay [4], in assay [5] and in assay [6] was “inactive” each time.

With `CC[Si](OC(C)=O)(OC(C)=O)OC(C)=O`, the Potency result in assay [1], in [2], in [3], in assay [4], in [5] and in [6] was “inactive” in each case.

As to `CCC(C)C=O` (stereo unspecified), the Potency result in [1], in assay [2], in [3], in [4], in assay [5] and in assay [6] was “inactive” in each case.

On to `S=c1nc[nH]c2nc[nH]c12`, for which the Potency entry in assay [1], in assay [4] and in [6] was “inactive” in each case. In addition, the Potency in [2] is 23.7 µM (active); in [3], 53.1 µM (active); in assay [5] it was 5.36 µM (active).

With `O=C(O)c1ccc([N+](=O)[O-])cc1`, the Potency entry in assay [1], in [2], in [3], in [4], in assay [5] and in [6] was “inactive” each time.

Turning to `Nc1cc(-c2ccncc2)c[nH]c1=O`, the Potency entry in assay [1], in [2], in assay [3], in assay [4], in [5] and in assay [6] was “inactive” each time. The call in assay [7], in assay [8], in assay [9] and in assay [10] was inactive.

The values above are taken from PubChem BioAssay (Tox21).
